ChEMBL document CHEMBL3988442, “University of Dundee, Small-Polar-MMV Screening Library” (2021)

target: AMP-activated protein kinase, AMPK (Homo sapiens) (UniProt P54646+O43741+P54619+Q9UGJ0+Q9Y478+Q13131+Q9UGI9); test: AMP-dependent Kinase enzyme assay. An in vitro enzyme assay that detects ADP turnover that is directly proportional to AMPK activity. This uses naive AMPK that is activated during the assay with MK-8722; format: functional; parameters: scale not given: direction of the effect not stated beside the values; details: 30 µM

Compared with `CC(C(=O)Nc1ccc(N2CCCC2)nc1)n1ccnc1` (stereo not given), `CC(=O)Nc1nc(C(=O)N2CCCC(n3ccnc3)C2)cs1` (stereo not given) is higher in Percent Effect: -13.4% for the first, -5.64% for the second.

Going from `O=C1N(Cc2ccccc2F)CCCC12CCN(C1CCSCC1)C2` (stereo not given) to `O=C(C1CC1)N1CCCC1C1CCN(Cc2ccccc2)CC1` (stereo not given), the Percent Effect rises from -0.682% to 6.02%.

Compared with `Cn1cc(CN2CC3(CCN(C(=O)c4ccoc4)C3)C2)cn1`, `O=C(c1cccnc1-n1cccn1)N1CCN(CC2CC2)CC1` is lower in Percent Effect: 4.12% for the first, -1.98% for the second.

Going from `CCOC(=O)NC(CNC(=O)CCc1ccccn1)CC(C)C` (stereo not given) to `CCCN(CC(=O)NC)C(=O)c1ccc(-c2ccsc2)nc1C`, the Percent Effect falls from 0.68% to -2.8%.

Compared with `Cc1ccc(C2CSCCN2C(=O)C2=CCCC2)o1` (stereo not given), `CCc1cnc(CNc2ccc(C(=O)N3CCCC(C)C3)cc2C)o1` (stereo not given) is higher in Percent Effect: -2.27% for the first, 6.76% for the second.

Compared with `Cc1nc(Nc2nccs2)cc(C2CCCN2C2CCOCC2)n1` (stereo not given), `Cc1cc(CC(=O)N(CC2CN(C)CCO2)c2nccs2)no1` (stereo not given) is lower in Percent Effect: 4.38% for the first, -0.764% for the second.

First: COCc1cn([C@@H]2c3ccccc3C3(CCNCC3)[C@H]2O)nn1
Second: COc1cc(N2C[C@@H]3COC[C@]3(COCc3cccc(C)n3)C2)ncn1
The Percent Effect of the first is lower: 2.64% for the first, 3.71% for the second.

First: N#Cc1ccc(F)c(CN2CCCC2Cn2cnc3ccccc32)c1 (stereo not given)
Second: CS(=O)(=O)NCC1CCCN(Cc2ccc(F)c3cccnc23)C1 (stereo not given)
The Percent Effect of the first is higher: -0.578% for the first, -1.1% for the second.

Compared with `O=C(CCCc1ncc(-c2ccccc2)o1)N1CCN(CCO)CC1`, `CCOc1ccc(CC(=O)N2CCN(c3nccn3C)CC2)cc1` is lower in Percent Effect: 6.12% for the first, 1.57% for the second.

Compared with `CCn1cnnc1CNC(=O)N(C)Cc1ccc2c(c1)OCCO2`, `CN(C)C1CCN(C(=O)NCc2ccc(Cn3cncn3)cc2)CC1` is higher in Percent Effect: -15.5% for the first, -5.16% for the second.

Going from `COCCNC(=O)C(C)n1cc(Br)cn1` (stereo not given) to `CCCNC(=O)N1CCN(Cc2cc(C)no2)CC1`, the Percent Effect falls from 1.52% to -8.42%.

Compared with `CCn1nc(CC(C)C)cc1C(=O)N1C[C@H](O)[C@@H](N2CCCCC2)C1`, `COCC1CC2(CCN(C(=O)c3cc(C)oc3C)CC2)CN1C(C)C` (stereo not given) is lower in Percent Effect: -4.12% for the first, -9.18% for the second.

First: O=C(CN1CCC(c2ccnn2CCO)CC1)NCc1cccs1
Second: O=C(NC[C@]12COC[C@H]1CN(Cc1nccs1)C2)c1ccccc1
The Percent Effect of the first is higher: -3.55% for the first, -62.1% for the second.

First: Cc1nc(C)n(CC2CN(c3ccc(C#N)cn3)CCO2)n1 (stereo not given)
Second: Fc1cccc(Oc2ccc(CNCC3CNc4ccnn4C3)cn2)c1 (stereo not given)
The Percent Effect of the first is lower: -4.42% for the first, -2.17% for the second.

Compared with `COCCN1CCC2(CC1)CC(COC)N(c1ncccn1)C2` (stereo not given), `COCCN1C[C@H]2CC[C@@]3(N=C(C)N(CC4CC4)C3=O)[C@H]2C1` is higher in Percent Effect: 1.21% for the first, 1.81% for the second.

Compared with `O=C(CCOCc1ccccc1)N1CCCC1c1noc(C2CC2)n1` (stereo not given), `O=C(COCc1ccccc1Cl)N1CCCC(n2cccn2)C1` (stereo not given) is higher in Percent Effect: -9.42% for the first, 6.5% for the second.

First: Cc1cc(C[C@@H]2COC[C@@H]2NC(=O)CN2CCCC2)on1
Second: O=C(CN1CCCCC1Cn1cccn1)NC1CCN(C2CC2)CC1 (stereo not given)
The Percent Effect of the first is higher: 1.08% for the first, -4.99% for the second.

Going from `Cn1cccc1C(=O)N1CCN(Cc2ccncc2)c2ncccc2C1` to `NC(=O)CN1CCCN(C(=O)c2ccn(-c3cccc(F)c3)n2)CC1`, the Percent Effect falls from 9.01% to -1.98%.

Compared with `COCCCC1(CO)CCCN(CCS(C)(=O)=O)C1` (stereo not given), `CC(C)NC(=O)N1CCN(S(=O)(=O)C2CC2)CC2(CC(=O)N(C)C2)C1` (stereo not given) is higher in Percent Effect: 3.61% for the first, 5.32% for the second.

Compared with `CC1CCCCN1c1nc2c(c(=O)[nH]1)CCN(Cc1cccnc1)C2` (stereo not given), `CCO[C@@H]1CC[C@H]2[C@H]1OCCN2C(=O)C1CCOCC1` is lower in Percent Effect: 6.19% for the first, -7.07% for the second.

target: Sialic acid-binding Ig-like lectin 9 (Homo sapiens) (UniProt Q9Y336); test: Hs-Siglec9 ALPHAscreen SOP 20170721; parameters: scale not given: direction of the effect not stated beside the values; details: 10 µM
Sequence (Q9Y336 whole entry): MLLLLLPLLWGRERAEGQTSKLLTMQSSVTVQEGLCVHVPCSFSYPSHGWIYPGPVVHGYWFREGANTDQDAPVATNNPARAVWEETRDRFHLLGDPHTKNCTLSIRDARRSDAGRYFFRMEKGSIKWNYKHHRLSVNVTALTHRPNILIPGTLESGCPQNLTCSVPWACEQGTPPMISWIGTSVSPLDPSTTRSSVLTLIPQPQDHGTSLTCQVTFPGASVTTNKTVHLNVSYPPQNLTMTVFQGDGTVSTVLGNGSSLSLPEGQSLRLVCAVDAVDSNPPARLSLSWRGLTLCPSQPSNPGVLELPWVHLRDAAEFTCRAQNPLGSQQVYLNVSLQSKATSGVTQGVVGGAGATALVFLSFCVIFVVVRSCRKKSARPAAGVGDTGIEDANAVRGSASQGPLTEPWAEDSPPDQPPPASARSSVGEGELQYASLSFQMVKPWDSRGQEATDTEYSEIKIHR

Compared with `CC(C(=O)Nc1ccc(N2CCCC2)nc1)n1ccnc1` (stereo not given), `CC(=O)Nc1nc(C(=O)N2CCCC(n3ccnc3)C2)cs1` (stereo not given) is lower in Percent Effect: 11.1% for the first, -2.76% for the second.

Compared with `O=C1N(Cc2ccccc2F)CCCC12CCN(C1CCSCC1)C2` (stereo not given), `O=C(C1CC1)N1CCCC1C1CCN(Cc2ccccc2)CC1` (stereo not given) is lower in Percent Effect: 0.979% for the first, -2.3% for the second.

Going from `Cn1cc(CN2CC3(CCN(C(=O)c4ccoc4)C3)C2)cn1` to `O=C(c1cccnc1-n1cccn1)N1CCN(CC2CC2)CC1`, the Percent Effect rises from -0.00343% to 1.24%.

First: CCOC(=O)NC(CNC(=O)CCc1ccccn1)CC(C)C (stereo not given)
Second: CCCN(CC(=O)NC)C(=O)c1ccc(-c2ccsc2)nc1C
The Percent Effect of the first is lower: -3.55% for the first, 10.6% for the second.

Compared with `Cc1ccc(C2CSCCN2C(=O)C2=CCCC2)o1` (stereo not given), `CCc1cnc(CNc2ccc(C(=O)N3CCCC(C)C3)cc2C)o1` (stereo not given) is lower in Percent Effect: 26.9% for the first, -0.151% for the second.

Going from `Cc1nc(Nc2nccs2)cc(C2CCCN2C2CCOCC2)n1` (stereo not given) to `Cc1cc(CC(=O)N(CC2CN(C)CCO2)c2nccs2)no1` (stereo not given), the Percent Effect rises from 1.96% to 6.8%.

First: COCc1cn([C@@H]2c3ccccc3C3(CCNCC3)[C@H]2O)nn1
Second: COc1cc(N2C[C@@H]3COC[C@]3(COCc3cccc(C)n3)C2)ncn1
The Percent Effect of the first is higher: 16.1% for the first, 5.38% for the second.

Compared with `N#Cc1ccc(F)c(CN2CCCC2Cn2cnc3ccccc32)c1` (stereo not given), `CS(=O)(=O)NCC1CCCN(Cc2ccc(F)c3cccnc23)C1` (stereo not given) is higher in Percent Effect: -0.466% for the first, 10.8% for the second.

First: O=C(CCCc1ncc(-c2ccccc2)o1)N1CCN(CCO)CC1
Second: CCOc1ccc(CC(=O)N2CCN(c3nccn3C)CC2)cc1
The Percent Effect of the first is lower: -6.16% for the first, 3.44% for the second.

First: CCn1cnnc1CNC(=O)N(C)Cc1ccc2c(c1)OCCO2
Second: CN(C)C1CCN(C(=O)NCc2ccc(Cn3cncn3)cc2)CC1
The Percent Effect of the first is lower: -4.03% for the first, 28.9% for the second.

Compared with `COCCNC(=O)C(C)n1cc(Br)cn1` (stereo not given), `CCCNC(=O)N1CCN(Cc2cc(C)no2)CC1` is lower in Percent Effect: 7.73% for the first, -2.41% for the second.

Compared with `CCn1nc(CC(C)C)cc1C(=O)N1C[C@H](O)[C@@H](N2CCCCC2)C1`, `COCC1CC2(CCN(C(=O)c3cc(C)oc3C)CC2)CN1C(C)C` (stereo not given) is lower in Percent Effect: 15.8% for the first, -4.84% for the second.

Going from `O=C(CN1CCC(c2ccnn2CCO)CC1)NCc1cccs1` to `O=C(NC[C@]12COC[C@H]1CN(Cc1nccs1)C2)c1ccccc1`, the Percent Effect rises from -6.32% to 6.67%.

Going from `Cc1nc(C)n(CC2CN(c3ccc(C#N)cn3)CCO2)n1` (stereo not given) to `Fc1cccc(Oc2ccc(CNCC3CNc4ccnn4C3)cn2)c1` (stereo not given), the Percent Effect falls from 10.3% to 5.01%.

Compared with `COCCN1CCC2(CC1)CC(COC)N(c1ncccn1)C2` (stereo not given), `COCCN1C[C@H]2CC[C@@]3(N=C(C)N(CC4CC4)C3=O)[C@H]2C1` is lower in Percent Effect: 1.5% for the first, -4.12% for the second.

First: O=C(CCOCc1ccccc1)N1CCCC1c1noc(C2CC2)n1 (stereo not given)
Second: O=C(COCc1ccccc1Cl)N1CCCC(n2cccn2)C1 (stereo not given)
The Percent Effect of the first is higher: 3.05% for the first, -7.66% for the second.

First: Cc1cc(C[C@@H]2COC[C@@H]2NC(=O)CN2CCCC2)on1
Second: O=C(CN1CCCCC1Cn1cccn1)NC1CCN(C2CC2)CC1 (stereo not given)
The Percent Effect of the first is lower: -9.23% for the first, 6.13% for the second.

Compared with `Cn1cccc1C(=O)N1CCN(Cc2ccncc2)c2ncccc2C1`, `NC(=O)CN1CCCN(C(=O)c2ccn(-c3cccc(F)c3)n2)CC1` is lower in Percent Effect: 8.59% for the first, -6% for the second.

Going from `COCCCC1(CO)CCCN(CCS(C)(=O)=O)C1` (stereo not given) to `CC(C)NC(=O)N1CCN(S(=O)(=O)C2CC2)CC2(CC(=O)N(C)C2)C1` (stereo not given), the Percent Effect rises from -1.71% to -0.477%.

Compared with `CC1CCCCN1c1nc2c(c(=O)[nH]1)CCN(Cc1cccnc1)C2` (stereo not given), `CCO[C@@H]1CC[C@H]2[C@H]1OCCN2C(=O)C1CCOCC1` is higher in Percent Effect: 3.8% for the first, 5.16% for the second.
